For 17 compounds, Potency results are on record in PubChem BioAssay (NCATS).

Records with an inconclusive call do not appear. A call without a number means that no potency is given here. Calls of active or inactive are those of the source. The call rests on the fitted dose curve; in most records, active means well fitted inhibition curve with a large enough effect; inconclusive means small, poorly fitted or top-dose-only effect; inactive means flat fitted curve, though single readings scatter.
Potency means the concentration at half of the fitted maximal effect.

In the test the test system is CP268. Briefly: qHTS profiling for inhibitors of Plasmodium falciparum proliferation (AID 504749). Further: nearly all actives have a fitted effect of over 60% in size. Particulars: P. falciparum in erythrocytes, SYBR Green DNA, 72 h; series mostly up to 28.7 µM. In short, it runs like this: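 Quantitative HTS: compounds pinned into medium, infected erythrocytes added (0.3% parasitemia, 2.5% hematocrit), 72 h culture at 37 C under 5% CO2. Saponin/Triton lysis with SYBR Green I, overnight RT, then fluorescence read.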
For orientation: In qHTS, concentration-response curves come from the screen itself.
As for `Cc1cc(NS(=O)(=O)c2ccc(N)cc2)nc(C)n1`, the Potency entry is “inactive”.

In the case of `CC(=O)OC[C@H]1O[C@@H](n2ncc(=O)[nH]c2=O)[C@H](OC(C)=O)[C@@H]1OC(C)=O`, the Potency result was “inactive”.

In the case of `CCOc1ccccc1OCCN[C@H](C)Cc1ccc(OC)c(S(N)(=O)=O)c1`, the Potency result was “inactive”.

As for `O=C(NCCc1c[nH]c2ccccc12)c1cccnc1`, the Potency entry was “inactive”.

Take `Cc1ccccc1OCC(O)CO` (configuration not stated): the Potency entry was “inactive”.

Take `Cc1cc(C)cc(OCC2CNC(=O)O2)c1` (configuration not stated): the Potency result was “inactive”.

For `CCOc1cc(OCC)c(C(=O)CCC(=O)O)cc1OCC`, the Potency result is “inactive”.

As for `N#CCC(=O)NN`, the Potency entry was “inactive”.

Consider `O=C(O)C(Cc1cc(I)c(O)c(I)c1)c1ccccc1` (configuration not stated), for which the Potency entry is “inactive”.

Consider `CCCCCCCC/C=C\CCCCCCCCN`, for which the Potency entry was “inactive”.

Regarding `CC1=C(C(=O)O)N2C(=O)[C@@H](NC(=O)[C@H](N)c3ccccc3)[C@H]2SC1`, the Potency result was “inactive”.

In the case of `CCN(CC)CCNc1ccc(CO)c2sc3ccccc3c(=O)c12`, the Potency was 3.38 µM (active).

With `Cl/C(=C\n1cncn1)c1ccc(Cl)cc1Cl`, the Potency result is “inactive”.

Consider `CCCCCCCCCCCCCCCC(=O)O`, for which the Potency entry is “inactive”.

Regarding `CC(C)CCCC(C)N` (configuration not stated), the Potency result is “inactive”.

With `CCOC(=O)c1ccc(N)cc1`, the Potency result was “inactive”.

In the case of `Cc1c[nH]c2ccccc12`, the Potency result is “inactive”.
